# Hits are enriched below; roughly 0.68% of the tested compounds scored in any of these assays.
# AMA1-RON2 inh = AMA1-RON2 (P. falciparum) interaction inhibition | AlphaScreen AMA1-biotinylated RON2 peptide binding | Potency, µM (titrated, usually from 58.2 µM), actives largely listed as inhibitors | 0.2% of 360,000 active; further: nearly all actives have a fitted effect of over 45% in size
#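 AMA1 (3D7) with his tag at 25 nM final met compounds first, then biotinylated RON2 peptide at 25 nM; detection used donor plus acceptor beads, 10 µg/mL apiece, read by AlphaScreen after 30 min at room temperature.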
# RE007 growth inh = less growth of the S. pombe RE007 Vpr strain | AID 651644 | Potency, µM (doses to about 92.2 µM), usual class: inhibitors | S. pombe RE007 Vpr strain, BacTiter-Glo ATP luminescence, 24 h | 0.21% of 360,000 active; active means well fitted falling curve with a large enough effect; inconclusive means small, poorly fitted or top-dose-only effect; inactive means no such curve, though single readings can be large or run the other way; further: nearly all actives have a fitted effect of over 50% in size
#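 Fission yeast RE007 carrying one integrated HIV-1 vpr copy, seeded at OD 0.01 in PMG+AL medium with 23 nL pinned compound. Grown 24 h at 30 degrees; viability read by BacTiter-Glo luminescence after 5 min.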
# LmPK inhibitor = LmPK (Leishmania mexicana) enzyme inhibition; Q27686; purified LmPK, Kinase-Glo ATP luminescence, 1 h; Potency, µM (series often up to 57.5 µM), usual class: inhibitors; 0.37% of 290,000 active
# Target sequence (Q27686 whole entry, looked up): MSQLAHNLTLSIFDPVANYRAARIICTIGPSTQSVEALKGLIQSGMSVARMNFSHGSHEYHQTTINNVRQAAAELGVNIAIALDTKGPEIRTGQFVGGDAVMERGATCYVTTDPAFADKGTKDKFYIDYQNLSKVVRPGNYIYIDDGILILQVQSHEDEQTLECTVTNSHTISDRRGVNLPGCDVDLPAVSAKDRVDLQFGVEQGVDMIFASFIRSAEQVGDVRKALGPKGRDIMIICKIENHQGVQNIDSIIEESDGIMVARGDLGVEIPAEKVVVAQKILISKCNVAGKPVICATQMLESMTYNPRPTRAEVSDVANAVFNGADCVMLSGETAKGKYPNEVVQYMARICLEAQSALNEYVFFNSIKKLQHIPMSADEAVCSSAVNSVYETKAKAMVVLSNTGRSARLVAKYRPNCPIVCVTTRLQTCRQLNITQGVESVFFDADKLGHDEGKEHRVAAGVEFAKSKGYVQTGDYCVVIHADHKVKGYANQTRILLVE
#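 ATP generated from ADP (0.1 mM) and PEP (0.5 mM) by 0.1 nM LmPK over 1 h at room temperature (pH 7.2 imidazole buffer) was detected by coupled luciferase luminescence. Values were normalized to uninhibited and no-enzyme wells.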
# Tb PYK inh = T. brucei pyruvate kinase inhibition; Q57TT1; TbPYK enzyme, Kinase-Glo Plus ATP luminescence, 45 min; Potency, µM (highest dose often 76.8 µM), actives largely listed as inhibitors; 0.12% of 410,000 active; AID 624173; further: nearly all actives have a fitted effect of over 50% in size
#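 Quantitative HTS: titrated library compounds versus trypanosomal pyruvate kinase in TEA buffer (pH 7.2) containing KCl, MgCl2, BSA and Tween-20. Reactions were initiated with ADP, 130 uM final. Kinase-Glo Plus luminescence was read after 45 min at RT.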
# Hits are given with their value; i = inactive; ? = inconclusive; nt = no result shown; [ ] = another dose, or the depositor's remark. Unless noted, the call rests on the fitted dose curve; in most records, active means well fitted curve in the direction sought with a large enough effect; inconclusive means small, poorly fitted or top-dose-only effect, or another doubt; inactive means no such curve, though single readings can be large; an effect the other way counts as inactive or inconclusive.
SMILES,AMA1-RON2 inh,RE007 growth inh,LmPK inhibitor,Tb PYK inh
COc1ccc(NC(=O)C=C(C)C)cc1Cl,i,i,16µM,i
Cc1cccc(-c2noc(CCCC(=O)NCc3ccco3)n2)c1,nt,nt,nt,i
Nc1ccc2c3c(ccc([N+](=O)[O-])c13)CC2,28µM,?,nt,i
CN(C)c1ccc(N=Cc2nc(-c3ccccc3)oc2O)cc1,i,?,i,i
Cc1ccc(NC(=S)N2CCN(c3nccc(C(F)(F)F)n3)CC2)c(C)c1,i,i,i,i
CCN(CC)CCNC(=O)CCCCn1c(=S)[nH]c2c([nH]c3ccc(OC)cc32)c1=O,i,i,2.8µM,?
CC(=O)c1ccc2c3c(ccc([N+](=O)[O-])c13)CC2,i,i,nt,i
COc1ccccc1N1C(=NC(=O)COc2ccccc2)SC2CS(=O)(=O)CC21 (stereo not given),i,i,i,i
CCc1nc2ccc(C(=O)NCCOc3ccc(OC)cc3)cn2c1N(C)Cc1ccc(N(C)C)cc1,?,i,nt,i
COc1cc(OC)c(-c2c3cc(O)c(=O)cc-3oc3cc(O)c(O)cc23)cc1OC,7.9µM,?,i,i
Nc1ccccc1C=C1Cc2ccccc2C1=O,i,i,nt,i
CC1CCN(C2=C(NS(=O)(=O)c3ccccc3)C(=O)c3ccccc3C2=O)CC1,?,i,i,i
CCN(Cc1ccccc1)c1ccc(N=Nc2nn(C)c(C)c2[N+](=O)[O-])cc1,10µM,i,i,i
Cc1ccc(C(=O)NCC(c2ccc(F)cc2)N2CCOCC2)s1 (stereo not given),i,i,nt,i
C=CCSC1=C(C#N)C(c2ccccc2Cl)CC(=O)N1 (stereo not given),i,i,i,i
Cc1ccc(S(=O)(=O)N(C)c2ccc(C(=O)N3CCOCC3)cc2)cc1,i,i,i,i
COC/C=C/C1=CC2=CC(=O)C(C)(OC(=O)c3cnc4ccccc4n3)C(=O)C2=CN1C1CCCC1 (stereo not given),nt,nt,i[11.5 µM],nt
CN1CCc2c(sc3c2c(=O)n(-c2ccccc2)c2nnc(SCc4ccccc4)n32)C1,i,i,i,31.6µM
c1ccc2c(c1)Cn1c-2nc2ccccc21,i,?,14µM,?
O=C(CN1CCCCCCC1)N/N=C/c1ccc([N+](=O)[O-])o1,10µM,i,i,i
CN(C)c1ccc(N=Cc2cccn2C)cc1,22µM,i,i,i
Cc1cc(-c2n[nH]c(=S)n2-c2ccccc2C)cs1,i[11.6 µM],i,10µM,?
Cc1ccc(-c2n[nH]c(=S)n2C)cc1,i,i,i,i
O=C(Oc1csc(=S)n1C(=O)c1ccccc1)c1ccccc1,i,i,i,?
Brc1c(-c2ccccc2)nc2n1Cc1ccccc1-2,?,i,i,i
SMILES,AMA1-RON2 inh,RE007 growth inh,LmPK inhibitor,Tb PYK inh
Cc1ccccc1CN1CCN(C(=O)c2cccc3ccccc23)CC1,25µM,i,i,i
CC(C)COCc1ccc(O)c2ncccc12,i,?,i,i
Cc1ccc2nc(-c3ccc(N4C(=O)CC(N5CCN(CCO)CC5)C4=O)cc3)sc2c1 (stereo not given),i,32µM,i,i
COc1cc2c(cc1/C=C/[N+](=O)[O-])OCO2,i,14.1µM,i,i
COc1cccc(NC(=O)/C=C/c2ccco2)c1,i,?,16µM,i
CCc1nc2ccc(C(=O)NCc3ccccc3OC)cn2c1N(C)Cc1ccc(N(C)C)cc1,14µM,?,nt,i
COc1ccc(N2c3ccccc3CN(Cc3ccccc3)CC2Cc2cc(OC)c(OC)c(OC)c2)cc1 (stereo not given),11.2µM,i,nt,i
Cc1ccsc1/C=N/n1c(-c2ccco2)n[nH]c1=S,i,i,i,i
Cc1cc2nc(-c3cccnc3SCC(=O)NC3CC3)[nH]c2cc1C,nt,nt,14µM,nt
Cc1ccc(-n2c(-c3ccc(Br)cc3)n[nH]c2=S)c(C)c1,i,i,nt,?
Cc1[nH]n(-c2ccc([N+](=O)[O-])cc2)c(=O)c1C=NCCN1CCN(C(=O)c2ccc(F)cc2)CC1,i,i,i,i
COC(=O)c1ccc(=O)c2nc3/c(=C/O)c(O)cc(=O)c3[nH]c12,1.3µM,i,i,i

# Screening data: PubChem, National Center for Advancing Translational Sciences (NCATS)
